# Experimental data from PubChem BioAssay AID624100 (ICCB-Longwood Screening Facility, Harvard Medical School, 2012).
# The other results are listed elsewhere or left out. Unmarked numbers belong to inactive results. Active and inactive are the calls of the source.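 How the source made its calls: active means average inhibition over replicates above about 50%, so the earlier screening hit is confirmed (limit read from the data); inactive means the rest, counted as false positives.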
# Biological target: Ubiquitin carboxyl-terminal hydrolase isozyme L5 (Homo sapiens) (UniProt Q9Y5K5)
# Sequence (Q9Y5K5 whole entry, looked up): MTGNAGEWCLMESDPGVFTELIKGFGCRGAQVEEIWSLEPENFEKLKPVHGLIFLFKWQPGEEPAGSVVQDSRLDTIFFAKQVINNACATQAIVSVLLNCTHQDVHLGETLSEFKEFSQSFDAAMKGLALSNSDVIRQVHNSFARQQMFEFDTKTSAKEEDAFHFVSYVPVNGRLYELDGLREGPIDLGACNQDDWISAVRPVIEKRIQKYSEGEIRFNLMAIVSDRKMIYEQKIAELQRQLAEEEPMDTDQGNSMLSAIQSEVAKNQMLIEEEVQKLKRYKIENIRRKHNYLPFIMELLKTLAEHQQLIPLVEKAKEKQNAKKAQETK
# Experiment: proteasome-bound UCH37 Ub-AMC cleavage inhibition – biochemical, Ub-AMC cleavage rate, fluorescence, confirmation (AID 624100);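 further: based on cleavage rate fitted by regression over a 30 min kinetic read; 0% = proteasome plus Ub-AMC and 100% = Ub-AMC without proteasome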
# Settings: at 20 µM, hits give high values
row,SMILES,inhibition
1,CC1CCCN(C(=O)c2ccc3c(c2)C(=O)N(CCC2=CCCCC2)C3=O)C1 (stereo not given),61% (active)
2,Cc1ccc(Nc2cc(C)nc3c(C)ccc([N+](=O)[O-])c23)cc1,0.827%
3,N#C/C(=C/c1ccc(N2CCOCC2)o1)C(=O)N1CCOCC1,29.8%
4,COc1ccc(Cn2nnc3c(=O)[nH]c(C4CCN(C(=O)c5ccccc5Cl)CC4)nc32)cc1,17.8%
5,COC1=C(N2CCOCC2)C(=O)c2ccccc2C1=O,12.6%
6,CC(OC(=O)c1c(F)cccc1F)C(=O)NCCC1=CCCCC1 (stereo not given),32.7%
7,CC(C)NC(=O)/C(C#N)=C\c1ccc(N(C)C)c(Br)c1,9.32%
8,CC(=O)N1C(=O)/C(=C2\SC(=S)N(NC(=O)c3ccc(O)cc3)C2=O)c2ccccc21,63.5% (active)
9,O=C(OCC(=O)N1CCN(c2ccccc2)CC1)c1ccc([N+](=O)[O-])s1,22.8%
10,O=C(/C=C/c1ccccc1)c1ccoc1,8.47%
11,CC(C)CC[n+]1ccn(C2=C([O-])c3ccccc3C(=O)/C2=N\S(=O)(=O)c2ccccc2)c1,29.9%
12,COc1cccc(C2/C(=C(/O)c3ccc(F)cc3)C(=O)C(=O)N2CCN(C)C)c1 (stereo not given),12.7%
13,CCCCCCCCn1c2c(c(=N)c3c1CCC3)CCCC2,42.2%
14,CCN(CC)CCCC(C)n1c2nc(=O)[nH]c(=O)c-2nc2cc(Cl)ccc21 (stereo not given),85.1% (active)
15,O=C(O)C(c1ccccc1)N1C(=O)/C(=C\c2ccc(-c3cccc(Cl)c3)o2)SC1=S (stereo not given),67.4% (active)
16,COc1cc(NC(=O)COC(=O)c2ccc([N+](=O)[O-])s2)cc(OC)c1OC,14.6%
17,O=C(NC1CCCC1)C(c1ccc(N2CCOCC2)cc1)N(C(=O)c1ccco1)c1ccccc1F (stereo not given),4.55%
18,Cn1ccc(=Nc2ccc(NC(=O)c3ccc(N=c4ccn(C)c5ccc([N+](=O)[O-])cc45)cc3)cc2)cc1,71.3% (active)
19,O=c1ccc2c(-c3ccccc3S(=O)(=O)O)c3ccc(O)c(O)c3oc-2c1O,36.2%
20,COc1ccc(S(=O)(=O)/N=C2\C=C(NS(=O)(=O)c3ccccc3)C(=O)c3ccccc32)cc1,83.7% (active)
21,COCCN1C=C2C(=O)C(C)(OC(=O)C3CCCC3)C(=O)C=C2C=C1c1ccsc1 (stereo not given),24.9%
22,O=C1C(Cl)=C(Oc2ccccc2)C(=O)c2ccccc21,95.2% (active)
23,CCOC(=O)c1c(C)[nH]c2c1-c1ccccc1C(=O)C2=O,90.1% (active)
24,Cc1[nH][nH]c(=O)c1C(c1ccc(-c2ccc(Cl)cc2)o1)c1c(C)[nH][nH]c1=O,6.33%
25,O=C1Nc2ccc([N+](=O)[O-])cc2C1=Nc1cccc(CO)c1,-1.27%
